Our source for the thermal melting temperature values is the supplement of paper PMC7726561.

Whole data set: some 1,100 sequences, median “thermal melting temperature (Tm) of peptide-HLA complex” near 58, cut for the lowest 2% near 42. The entries come from a sample that favours the lowest values as a whole.
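Further: lysates heated 10 min at 37–73 °C, complexes pulled down with pan-HLA I antibody, peptide signal by DIA-MS relative to 37 °C, Tm where half the complex is unfolded.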

This assay concerns the target HLA-A*02:01. Nature of the assay: thermal melting temperature (Tm) of peptide-HLA complex; higher = more thermostable pHLA complex. To be noted: C1R-A*02:01.
For the sequence TLDEYTTRV, the thermal melting temperature is 52.2 °C.

FLDDVVHSL displayed a thermal melting temperature of 58.8 °C.

On to VLLESEQFL, for which the thermal melting temperature worked out at 56.7 °C.

In the case of SLLDPVPEV, the thermal melting temperature was determined as 62.5 °C.

Consider YLLTESSKL, for which the thermal melting temperature was 55.2 °C.

ALMPVLNQV came in with a thermal melting temperature of 58.7 °C.

For AMSNLVPPVEL, the thermal melting temperature is 53.7 °C.

On to NLIPILKTV, for which the thermal melting temperature was determined as 56 °C.

QLTNVILHL registered a thermal melting temperature of 58.7 °C.

Sequence TLLTDPPTA came in with a thermal melting temperature of 59.5 °C.

With KVIDYVPGI, the thermal melting temperature is 58.8 °C.

In turn, RLYQGINQL yielded a thermal melting temperature of 55.9 °C.

SLLPEGPPAI yielded a thermal melting temperature of 57.8 °C.

FILANEHNV came in with a thermal melting temperature of 40.8 °C.

QLLETLNQL displayed a thermal melting temperature of 41.4 °C.

YLWPRGSPAL displayed a thermal melting temperature of 41.3 °C.

KVLEVTEEFGV: the thermal melting temperature is 62.6 °C.

In turn, GLIDGRLTI had a thermal melting temperature of 54 °C.

As for FLAELPGSLSL, the thermal melting temperature worked out at 49.3 °C.

With FLEPVNPRL, the thermal melting temperature is 55.3 °C.

For the sequence GLSTEGIYRV, the thermal melting temperature came to 60.9 °C.

In turn, ILLDNDHYA gave a thermal melting temperature of 50.4 °C.

KLDQVIIHV displayed a thermal melting temperature of 60.5 °C.

As for QLAQFVHEV, the thermal melting temperature stood at 62.3 °C.

For the sequence ALLDGRLQV, the thermal melting temperature worked out at 60.7 °C.

In turn, SLLENIAKA showed a thermal melting temperature of 60.6 °C.

For KLMNVDPDSV, the thermal melting temperature amounted to 53.8 °C.

The sequence SLDTQPKKV showed a thermal melting temperature of 40.4 °C.

The sequence VLGRVNLV registered a thermal melting temperature of 45.9 °C.

The sequence VLLGEVNIRL yielded a thermal melting temperature of 55.2 °C.

In turn, LLDPNVKSIFV came in with a thermal melting temperature of 62.2 °C.

For the sequence FMQHDVQEL, the thermal melting temperature worked out at 41.6 °C.

For FLMDFIHQV, the thermal melting temperature stood at 62.2 °C.

The sequence YPSEFATYL displayed a thermal melting temperature of 56.5 °C.

As to ELMEQVPHI, the thermal melting temperature worked out at 48.9 °C.

As to TLIDLPGITRV, the thermal melting temperature was determined as 56.9 °C.

As to NLYEEWTQV, the thermal melting temperature worked out at 59.9 °C.

The sequence FLLEQEKTQAL showed a thermal melting temperature of 59 °C.

RLDEAFDFV gave a thermal melting temperature of 57 °C.

FILDFYEKV: the thermal melting temperature worked out at 41.8 °C.

RLGGIPVGV registered a thermal melting temperature of 55.9 °C.

For the sequence KQTDLEITV, the thermal melting temperature amounted to 57.5 °C.

For MLDDRAYLV, the thermal melting temperature amounted to 61.5 °C.

Consider ALANGVSRI, for which the thermal melting temperature came out at 55.8 °C.

For RIIDTVAQV, the thermal melting temperature came to 60.6 °C.

TLFPGKVHSL: the thermal melting temperature was 55.8 °C.

Turning to FLDPNNIPKA, the thermal melting temperature is 61.3 °C.

TLLGNIHAV registered a thermal melting temperature of 59.5 °C.

MTDPIRILV gave a thermal melting temperature of 41.9 °C.

For the sequence VLQGKLAEV, the thermal melting temperature came to 53.5 °C.

YLPEDFIRV registered a thermal melting temperature of 61.4 °C.

As for YLPEDFIRVG, the thermal melting temperature came to 46.8 °C.

Consider ALLKIEGVYA, for which the thermal melting temperature was determined as 59.4 °C.

Take ALLKDSIVQL: the thermal melting temperature turned out to be 40.9 °C.

SLLDGVVEKL: the thermal melting temperature came to 55.5 °C.

Take TTLEQPPSV: the thermal melting temperature came out at 50.3 °C.

As to SLYSQVHQI, the thermal melting temperature turned out to be 60.2 °C.

Sequence GLLENIPRV gave a thermal melting temperature of 64.8 °C.
